How the values were obtained:
[1] = molecular target: 5'-AMP-activated protein kinase catalytic subunit alpha-2 (Homo sapiens) (UniProt P54646); settings: at 1 µM
[2] = molecular target: T1, NUAK family SNF1-like kinase 1 (Homo sapiens) (UniProt O60285); settings: at 0.1 µM
T1 sequence (whole entry): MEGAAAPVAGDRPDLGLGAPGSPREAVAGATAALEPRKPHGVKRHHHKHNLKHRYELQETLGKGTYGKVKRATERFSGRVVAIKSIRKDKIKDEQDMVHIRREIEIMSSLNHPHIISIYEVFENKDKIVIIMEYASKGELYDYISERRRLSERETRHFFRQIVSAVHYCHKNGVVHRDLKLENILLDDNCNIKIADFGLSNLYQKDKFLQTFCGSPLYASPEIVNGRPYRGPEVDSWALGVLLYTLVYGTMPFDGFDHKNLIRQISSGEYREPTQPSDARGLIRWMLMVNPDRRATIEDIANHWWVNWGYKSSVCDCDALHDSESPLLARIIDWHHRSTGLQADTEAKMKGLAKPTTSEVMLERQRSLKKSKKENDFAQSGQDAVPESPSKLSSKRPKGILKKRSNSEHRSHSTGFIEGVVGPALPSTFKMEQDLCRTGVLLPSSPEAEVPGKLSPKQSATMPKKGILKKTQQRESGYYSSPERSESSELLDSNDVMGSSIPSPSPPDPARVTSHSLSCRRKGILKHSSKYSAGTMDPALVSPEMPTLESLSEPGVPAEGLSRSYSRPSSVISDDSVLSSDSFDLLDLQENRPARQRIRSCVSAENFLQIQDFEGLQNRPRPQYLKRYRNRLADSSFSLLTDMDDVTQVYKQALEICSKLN

[3] = molecular target: T1, NUAK family SNF1-like kinase 1 (Homo sapiens); settings: at 1 µM
[4] = molecular target: T2, Serine/threonine-protein kinase BRSK1 (Homo sapiens) (UniProt Q8TDC3); settings: at 0.1 µM
T2 sequence (whole entry): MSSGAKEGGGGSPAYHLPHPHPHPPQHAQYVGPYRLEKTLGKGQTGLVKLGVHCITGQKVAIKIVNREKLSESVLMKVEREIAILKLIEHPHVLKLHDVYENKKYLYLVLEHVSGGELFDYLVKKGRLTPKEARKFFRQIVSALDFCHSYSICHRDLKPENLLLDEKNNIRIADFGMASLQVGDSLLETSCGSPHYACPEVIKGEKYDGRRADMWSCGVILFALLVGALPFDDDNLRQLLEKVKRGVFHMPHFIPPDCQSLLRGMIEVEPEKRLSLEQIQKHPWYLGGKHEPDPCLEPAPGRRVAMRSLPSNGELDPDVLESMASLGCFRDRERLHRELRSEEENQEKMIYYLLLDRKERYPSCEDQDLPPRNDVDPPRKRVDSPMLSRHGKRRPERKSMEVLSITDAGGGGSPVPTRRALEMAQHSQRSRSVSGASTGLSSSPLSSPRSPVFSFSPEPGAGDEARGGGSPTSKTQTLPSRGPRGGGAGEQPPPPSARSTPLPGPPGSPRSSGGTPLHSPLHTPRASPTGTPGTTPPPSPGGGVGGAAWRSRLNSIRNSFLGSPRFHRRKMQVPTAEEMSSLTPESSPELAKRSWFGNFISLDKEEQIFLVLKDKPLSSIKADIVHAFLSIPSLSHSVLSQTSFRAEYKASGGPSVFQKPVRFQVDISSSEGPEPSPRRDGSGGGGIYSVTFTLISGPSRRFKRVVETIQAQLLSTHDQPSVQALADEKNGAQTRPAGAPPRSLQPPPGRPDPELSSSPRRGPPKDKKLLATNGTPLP

[5] = molecular target: T2, Serine/threonine-protein kinase BRSK1 (Homo sapiens); settings: at 1 µM
[6] = molecular target: T3, Serine/threonine-protein kinase BRSK2 (Homo sapiens) (UniProt Q8IWQ3); settings: at 0.1 µM
T3 sequence (whole entry): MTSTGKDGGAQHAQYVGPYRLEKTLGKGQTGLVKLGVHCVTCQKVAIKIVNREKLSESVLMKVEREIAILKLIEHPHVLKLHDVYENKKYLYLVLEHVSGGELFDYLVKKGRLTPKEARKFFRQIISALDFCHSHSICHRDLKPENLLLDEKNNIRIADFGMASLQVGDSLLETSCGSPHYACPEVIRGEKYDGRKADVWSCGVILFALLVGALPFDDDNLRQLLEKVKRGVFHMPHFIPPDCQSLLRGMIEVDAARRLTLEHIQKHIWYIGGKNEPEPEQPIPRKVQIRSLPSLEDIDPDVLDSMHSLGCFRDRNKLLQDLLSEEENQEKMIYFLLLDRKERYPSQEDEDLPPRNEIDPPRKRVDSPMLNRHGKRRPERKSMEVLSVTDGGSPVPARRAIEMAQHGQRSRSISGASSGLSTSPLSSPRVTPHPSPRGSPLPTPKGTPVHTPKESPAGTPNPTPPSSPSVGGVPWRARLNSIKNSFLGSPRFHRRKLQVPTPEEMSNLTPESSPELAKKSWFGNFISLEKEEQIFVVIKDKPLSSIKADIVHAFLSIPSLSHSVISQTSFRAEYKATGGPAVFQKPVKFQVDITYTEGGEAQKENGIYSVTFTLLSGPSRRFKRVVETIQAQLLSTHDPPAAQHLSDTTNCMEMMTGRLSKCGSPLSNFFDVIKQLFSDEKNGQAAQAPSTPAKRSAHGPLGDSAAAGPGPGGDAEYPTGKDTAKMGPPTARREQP

[7] = molecular target: T3, Serine/threonine-protein kinase BRSK2 (Homo sapiens); settings: at 1 µM
[8] = molecular target: Calcium/calmodulin-dependent protein kinase type 1D (Homo sapiens) (UniProt Q8IU85); settings: at 0.1 µM
Calcium/calmodulin-dependent protein kinase type 1D (Homo sapiens), sequence (Q8IU85 whole entry, looked up): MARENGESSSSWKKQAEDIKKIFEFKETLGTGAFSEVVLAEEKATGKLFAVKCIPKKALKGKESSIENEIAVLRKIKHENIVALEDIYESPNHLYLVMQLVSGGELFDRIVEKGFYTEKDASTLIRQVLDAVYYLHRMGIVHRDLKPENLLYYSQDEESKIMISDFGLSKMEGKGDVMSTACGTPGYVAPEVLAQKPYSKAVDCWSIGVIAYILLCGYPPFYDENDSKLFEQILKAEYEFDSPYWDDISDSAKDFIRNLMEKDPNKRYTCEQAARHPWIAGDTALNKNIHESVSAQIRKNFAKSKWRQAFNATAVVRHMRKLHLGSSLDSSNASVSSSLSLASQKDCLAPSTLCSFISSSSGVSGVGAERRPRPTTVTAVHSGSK

[9] = molecular target: Calcium/calmodulin-dependent protein kinase type 1D (Homo sapiens) (UniProt Q8IU85); settings: at 1 µM
[10] = molecular target: Calcium/calmodulin-dependent protein kinase type II subunit alpha (Homo sapiens) (UniProt Q9UQM7); settings: at 0.1 µM
Calcium/calmodulin-dependent protein kinase type II subunit alpha (Homo sapiens), sequence (Q9UQM7 whole entry): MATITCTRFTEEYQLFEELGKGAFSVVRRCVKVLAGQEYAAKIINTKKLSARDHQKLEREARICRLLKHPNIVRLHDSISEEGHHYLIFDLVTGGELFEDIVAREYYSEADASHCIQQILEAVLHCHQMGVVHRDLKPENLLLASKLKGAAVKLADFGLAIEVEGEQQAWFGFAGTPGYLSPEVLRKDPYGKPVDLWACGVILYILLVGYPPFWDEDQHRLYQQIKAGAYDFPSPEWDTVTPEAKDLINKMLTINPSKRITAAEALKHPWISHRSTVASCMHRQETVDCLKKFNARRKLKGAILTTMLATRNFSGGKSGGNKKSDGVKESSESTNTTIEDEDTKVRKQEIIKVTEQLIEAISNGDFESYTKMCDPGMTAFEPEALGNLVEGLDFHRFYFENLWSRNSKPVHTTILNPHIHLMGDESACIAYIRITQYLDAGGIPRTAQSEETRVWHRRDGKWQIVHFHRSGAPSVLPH

[11] = molecular target: Calcium/calmodulin-dependent protein kinase type II subunit alpha (Homo sapiens) (UniProt Q9UQM7); settings: at 1 µM
[12] = molecular target: Calcium/calmodulin-dependent protein kinase type II subunit delta (Homo sapiens) (UniProt Q13557); settings: at 0.1 µM
Calcium/calmodulin-dependent protein kinase type II subunit delta (Homo sapiens), sequence (Q13557 whole entry): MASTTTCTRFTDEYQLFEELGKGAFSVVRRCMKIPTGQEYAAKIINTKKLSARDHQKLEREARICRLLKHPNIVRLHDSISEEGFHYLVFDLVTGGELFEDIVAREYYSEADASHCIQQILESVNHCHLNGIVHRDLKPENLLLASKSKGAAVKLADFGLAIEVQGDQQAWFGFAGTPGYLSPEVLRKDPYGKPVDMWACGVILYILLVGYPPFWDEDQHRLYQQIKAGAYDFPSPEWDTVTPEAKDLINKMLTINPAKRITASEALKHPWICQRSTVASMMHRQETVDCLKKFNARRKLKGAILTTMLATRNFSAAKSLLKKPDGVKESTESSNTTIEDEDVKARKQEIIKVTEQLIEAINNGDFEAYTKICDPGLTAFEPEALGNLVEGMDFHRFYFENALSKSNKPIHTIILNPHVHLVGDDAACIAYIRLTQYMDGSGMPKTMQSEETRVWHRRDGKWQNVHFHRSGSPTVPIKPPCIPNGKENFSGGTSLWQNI

[13] = molecular target: Calcium/calmodulin-dependent protein kinase type II subunit delta (Homo sapiens) (UniProt Q13557); settings: at 1 µM
[14] = molecular target: T4, Calcium/calmodulin-dependent protein kinase type IV (Homo sapiens) (UniProt Q16566); settings: at 0.1 µM
T4 sequence (whole entry): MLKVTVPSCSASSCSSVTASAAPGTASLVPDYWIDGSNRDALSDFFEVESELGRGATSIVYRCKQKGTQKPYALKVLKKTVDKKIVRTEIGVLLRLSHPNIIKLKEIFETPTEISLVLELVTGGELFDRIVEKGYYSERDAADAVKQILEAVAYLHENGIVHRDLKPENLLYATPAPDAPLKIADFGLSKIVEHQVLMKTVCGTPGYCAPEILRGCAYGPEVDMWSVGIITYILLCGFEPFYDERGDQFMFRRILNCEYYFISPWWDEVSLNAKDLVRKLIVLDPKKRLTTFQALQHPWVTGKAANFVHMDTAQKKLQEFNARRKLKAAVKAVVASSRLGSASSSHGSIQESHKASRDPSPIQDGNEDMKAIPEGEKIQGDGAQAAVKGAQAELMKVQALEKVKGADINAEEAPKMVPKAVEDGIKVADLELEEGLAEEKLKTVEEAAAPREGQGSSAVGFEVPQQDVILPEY

[15] = molecular target: T4, Calcium/calmodulin-dependent protein kinase type IV (Homo sapiens); settings: at 1 µM
[16] = molecular target: T5, Serine/threonine-protein kinase Chk1 (Homo sapiens) (UniProt O14757); settings: at 0.1 µM
T5 sequence (whole entry): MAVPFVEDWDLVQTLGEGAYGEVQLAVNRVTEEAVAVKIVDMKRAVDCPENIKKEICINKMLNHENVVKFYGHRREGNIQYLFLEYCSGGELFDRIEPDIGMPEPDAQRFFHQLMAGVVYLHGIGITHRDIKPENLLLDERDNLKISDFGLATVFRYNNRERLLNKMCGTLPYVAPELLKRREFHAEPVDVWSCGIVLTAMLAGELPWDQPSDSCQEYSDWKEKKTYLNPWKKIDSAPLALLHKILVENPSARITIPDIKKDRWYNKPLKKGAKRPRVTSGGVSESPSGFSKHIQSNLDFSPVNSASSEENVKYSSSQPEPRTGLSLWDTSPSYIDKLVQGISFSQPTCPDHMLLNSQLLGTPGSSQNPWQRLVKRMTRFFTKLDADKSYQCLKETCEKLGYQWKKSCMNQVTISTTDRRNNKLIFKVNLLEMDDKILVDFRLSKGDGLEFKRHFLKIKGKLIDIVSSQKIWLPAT

[17] = molecular target: T5, Serine/threonine-protein kinase Chk1 (Homo sapiens); settings: at 1 µM
[18] = molecular target: Serine/threonine-protein kinase Chk2 (Homo sapiens) (UniProt O96017); settings: at 0.1 µM
Serine/threonine-protein kinase Chk2 (Homo sapiens), sequence (O96017 whole entry): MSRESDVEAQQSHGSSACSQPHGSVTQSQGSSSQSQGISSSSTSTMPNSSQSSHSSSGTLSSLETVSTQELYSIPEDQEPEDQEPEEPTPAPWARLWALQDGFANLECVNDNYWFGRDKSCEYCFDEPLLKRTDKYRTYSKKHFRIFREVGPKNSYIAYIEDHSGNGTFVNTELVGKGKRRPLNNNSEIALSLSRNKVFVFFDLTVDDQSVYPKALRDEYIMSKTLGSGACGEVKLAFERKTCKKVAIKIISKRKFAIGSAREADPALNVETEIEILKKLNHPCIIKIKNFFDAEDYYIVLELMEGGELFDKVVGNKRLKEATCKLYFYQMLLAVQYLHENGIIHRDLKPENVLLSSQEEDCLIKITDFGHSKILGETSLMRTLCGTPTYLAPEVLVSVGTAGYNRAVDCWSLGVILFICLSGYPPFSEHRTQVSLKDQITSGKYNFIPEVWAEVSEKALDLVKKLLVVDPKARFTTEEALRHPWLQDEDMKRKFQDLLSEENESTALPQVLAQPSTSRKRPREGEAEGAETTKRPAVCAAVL

[19] = molecular target: Serine/threonine-protein kinase Chk2 (Homo sapiens) (UniProt O96017); settings: at 1 µM
[20] = molecular target: Death-associated protein kinase 1 (Homo sapiens) (UniProt P53355); settings: at 0.1 µM;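 further: reported figure is the mean inhibition of DAPK1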
Death-associated protein kinase 1 (Homo sapiens), sequence (P53355 whole entry, looked up): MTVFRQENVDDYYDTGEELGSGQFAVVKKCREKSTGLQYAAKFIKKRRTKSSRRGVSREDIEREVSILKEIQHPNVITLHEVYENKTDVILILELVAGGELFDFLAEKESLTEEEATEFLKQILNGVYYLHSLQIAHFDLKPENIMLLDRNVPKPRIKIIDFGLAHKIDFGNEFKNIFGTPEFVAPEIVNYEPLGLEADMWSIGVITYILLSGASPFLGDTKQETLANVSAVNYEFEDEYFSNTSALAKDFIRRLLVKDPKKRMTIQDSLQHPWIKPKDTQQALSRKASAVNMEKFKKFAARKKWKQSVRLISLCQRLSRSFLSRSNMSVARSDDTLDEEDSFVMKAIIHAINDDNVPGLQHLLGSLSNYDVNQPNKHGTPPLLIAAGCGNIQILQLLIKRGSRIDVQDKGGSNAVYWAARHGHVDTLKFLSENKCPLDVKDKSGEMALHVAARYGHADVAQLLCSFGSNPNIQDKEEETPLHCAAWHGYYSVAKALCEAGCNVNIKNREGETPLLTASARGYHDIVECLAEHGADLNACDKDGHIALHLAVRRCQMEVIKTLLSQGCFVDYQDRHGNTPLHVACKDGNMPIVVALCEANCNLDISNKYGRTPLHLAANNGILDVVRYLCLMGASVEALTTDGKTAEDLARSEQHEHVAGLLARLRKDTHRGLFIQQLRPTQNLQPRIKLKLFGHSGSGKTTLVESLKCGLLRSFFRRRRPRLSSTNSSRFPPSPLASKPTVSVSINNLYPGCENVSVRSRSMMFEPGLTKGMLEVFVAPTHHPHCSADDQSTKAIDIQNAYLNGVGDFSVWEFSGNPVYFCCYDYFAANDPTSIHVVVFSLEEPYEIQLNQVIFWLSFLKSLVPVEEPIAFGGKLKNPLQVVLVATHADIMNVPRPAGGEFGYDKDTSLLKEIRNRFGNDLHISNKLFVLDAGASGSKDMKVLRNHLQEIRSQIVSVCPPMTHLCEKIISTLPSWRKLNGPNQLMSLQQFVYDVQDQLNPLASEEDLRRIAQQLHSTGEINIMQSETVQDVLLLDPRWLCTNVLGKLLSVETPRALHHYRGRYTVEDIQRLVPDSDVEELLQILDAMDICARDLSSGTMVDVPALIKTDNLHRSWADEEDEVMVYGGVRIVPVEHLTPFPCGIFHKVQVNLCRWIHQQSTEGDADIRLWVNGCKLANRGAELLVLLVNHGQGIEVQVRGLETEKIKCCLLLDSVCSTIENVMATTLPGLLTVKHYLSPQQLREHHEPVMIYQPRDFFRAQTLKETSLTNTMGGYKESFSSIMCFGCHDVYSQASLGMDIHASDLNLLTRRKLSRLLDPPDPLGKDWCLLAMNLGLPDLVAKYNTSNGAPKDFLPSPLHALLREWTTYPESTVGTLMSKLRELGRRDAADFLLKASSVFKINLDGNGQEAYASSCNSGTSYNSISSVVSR

5'-AMP-activated protein kinase catalytic subunit alpha-2 (Homo sapiens), sequence (P54646 whole entry, looked up): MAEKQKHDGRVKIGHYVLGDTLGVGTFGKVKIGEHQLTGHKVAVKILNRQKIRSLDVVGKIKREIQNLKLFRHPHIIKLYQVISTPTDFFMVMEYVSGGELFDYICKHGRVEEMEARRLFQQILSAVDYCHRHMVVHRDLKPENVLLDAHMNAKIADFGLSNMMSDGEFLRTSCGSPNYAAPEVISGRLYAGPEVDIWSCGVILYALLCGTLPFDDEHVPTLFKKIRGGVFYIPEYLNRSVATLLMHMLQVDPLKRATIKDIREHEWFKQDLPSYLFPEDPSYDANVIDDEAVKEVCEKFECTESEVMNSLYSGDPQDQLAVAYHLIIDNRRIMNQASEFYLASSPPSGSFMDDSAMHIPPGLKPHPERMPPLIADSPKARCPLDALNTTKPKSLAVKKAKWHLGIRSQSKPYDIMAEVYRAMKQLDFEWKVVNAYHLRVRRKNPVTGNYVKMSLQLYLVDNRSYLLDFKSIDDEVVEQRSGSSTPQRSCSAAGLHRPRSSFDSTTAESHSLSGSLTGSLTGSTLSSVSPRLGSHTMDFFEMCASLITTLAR

| SMILES | inhibition [1] | inhibition [2] | inhibition [3] | inhibition [4] | inhibition [5] | inhibition [6] | inhibition [7] | inhibition [8] | inhibition [9] | inhibition [10] | inhibition [11] | inhibition [12] | inhibition [13] | inhibition [14] | inhibition [15] | inhibition [16] | inhibition [17] | inhibition [18] | inhibition [19] | inhibition [20] |
| --- | --- | --- | --- | --- | --- | --- | --- | --- | --- | --- | --- | --- | --- | --- | --- | --- | --- | --- | --- | --- |
| Nc1ccc(C#Cc2cncnc2Nc2ccc(OCc3cccc(F)c3)c(Cl)c2)cc1 | 2.03% | 1.31% | -1.87% | 1.62% | 0.9% | 1.82% | 1.94% | 0.26% | 0.65% | 1.19% | -1.06% | 0.73% | 0.72% | 1.79% | -0.16% | 0.65% | 0.62% | 1.8% | 0.63% | 4.63% |
| NS(=O)(=O)c1ccc(-c2cc3ccncc3cc2OCc2ccccc2)cc1 | 2.32% | -0.67% | -0.08% | -0.48% | 0.47% | 0.96% | 2.69% | -6.04% | 0.65% | 1.83% | 2.94% | 2.4% | 4.59% | -1.16% | 2.15% | 0.26% | 0.12% | 2.85% | 4.7% | 1.1% |
| COC(=O)Nc1nc2cc(Oc3ccc(NC(=O)Nc4cccc(Br)c4)cc3)ccc2[nH]1 | 4.23% | 3.02% | 2.47% | -0.15% | 0.86% | 2% | 0.84% | 1.16% | 0.29% | 3.25% | 2.07% | 1.97% | 3.53% | 1.41% | 2.33% | 2.14% | 2.72% | 1.92% | 2.2% | 2.43% |
| CCn1c(-c2nonc2N)nc2ccc(F)cc21 | 3.56% | 1.74% | 2.03% | 0.43% | 1.87% | 1.78% | 5.06% | 0.45% | -0.34% | 4.39% | 3.68% | 3.98% | 3.55% | -2.59% | -2.75% | 3.58% | 8.57% | 3.29% | 4.58% | 8.42% |
| Cc1ccc(O)cc1Nc1ccnc2ccc(S(C)(=O)=O)cc12 | 3.93% | 2% | 4.91% | 0.5% | 1.8% | 2.1% | 5.1% | -0.51% | 0.98% | 2.94% | 6.06% | 3.19% | 3.36% | -1.1% | -1.84% | 8.75% | 9.21% | 8.1% | 15.1% | 12.2% |
| CN(C)CCCn1c(-c2nonc2N)nc2cnccc21 | 5.42% | 3.04% | -0.59% | 1.23% | 0.57% | 0.27% | 1.19% | 0.27% | -0.73% | 2.81% | 3.18% | 3.33% | 4.12% | -0.84% | 15.5% | 5.63% | 4.94% | 2.39% | 3.79% | 4.9% |
| ON=C1CCc2cc(-c3nc(C4CCNCC4)[nH]c3-c3ccncc3)ccc21 | 2.64% | 0.54% | 1.89% | 1.34% | 0.41% | -0.35% | 1.99% | 0.14% | 11.8% | 1.63% | 3.5% | 16.1% | 2.8% | 1.25% | 1.79% | 0.67% | 1.05% | 0.01% | 0.8% | 0.46% |
